VACV Venus inh: qHTS for Stage-Specific Inhibitors of Vaccinia Orthopoxvirus: Venus Reporter Primary qHTS; Vaccinia virus Venus reporter expression, fluorescence; Potency, µM (series often up to 36.5 µM), hits mostly inhibitors; 330,000 tested, 0.46% active; AID 720580, 2013; calls by dose curve; tested in A549 cells; note: nearly all actives have a fitted effect of over 30% in size
HCMV inh: qHTS Assay for inhibitors of the human cytomegalovirus (HCMV) | activity change, negative = inhibition, % at 57.5 µM | 410,000 tested, 4.5% active | AID 1259415, 2018 | HFF cells, HCMV-luciferase reporter, 72 h; stronger effect = lower value; in the data active = activity change below about -60%; inconclusive = no clear call, values can overlap the other calls; inactive = above about -39%
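HFF cells seeded 16 h at 37C, treated with compounds, infected with luciferase-reporter HCMV at MOI 1 PFU/cell; luciferase read at 72 h post infection, normalized to buffer-only and Salinomycin controls.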
MARV entry inh: qHTS for inhibitors of binding or entry into cells for Marburg Virus. Marburg virus pseudotyped entry inhibition, cell reporter. Potency, µM (doses to about 37.8 µM), usual class: inhibitors. 300,000 tested, 1.8% active; calls by dose curve; tested in HEK293 cells
VACV mCherry inh: qHTS for Stage-Specific Inhibitors of Vaccinia Orthopoxvirus: mCherry Reporter Primary qHTS; Potency, µM (top dose mostly 36.5 µM), most hits filed as inhibitors; 310,000 tested, 0.63% active; AID 720579, 2013; Vaccinia virus mCherry reporter infection, fluorescence; calls by dose curve; tested in A549 cells; note: nearly all actives have a fitted effect of over 35% in size
FMDV inh: High Throughput Screening for Foot and Mouth Disease Virus Antivirals; FMDV antiviral cell-based qHTS; Potency, µM (highest dose often 57.9 µM), usual class: inhibitors; 410,000 tested, 1.2% active; calls by dose curve; tested in HEK293T cells; note: read-out not given here; nearly all actives have a fitted effect of over 45% in size
LASV entry inh: qHTS for Inhibitors of binding or entry into cells for Lassa Virus; Lassa virus pseudotype entry inhibition, cell reporter; Potency, µM (doses to about 37.9 µM), most hits filed as inhibitors; 300,000 tested, 1.2% active; AID 540256, 2011; calls by dose curve; tested in HEK293 cells; note: nearly all actives have a fitted effect of over 50% in size
Each line names hits and unclear results; the compound was inactive in the other large screens. In the library only some 6.5% were active in any assay of this set; here they are far more common.

Cn1c(=O)c2c(nc(Oc3cccc(Br)c3)n2C)n(C)c1=O	none (no result: VACV Venus inh, MARV entry inh, VACV mCherry inh, LASV entry inh)
O=C(Nc1ccc(F)c(F)c1)c1ccco1	HCMV inh -78.1 (no result: VACV Venus inh, MARV entry inh, VACV mCherry inh, LASV entry inh)
Cc1cc(C)cc(CC(Cc2nc3ccccc3[nH]2)c2nc3ccccc3[nH]2)c1 (stereo not given)	VACV Venus inh 14.1µM, HCMV inh -101.3, MARV entry inh inconclusive, FMDV inh inconclusive, LASV entry inh inconclusive
CC(=O)CSc1ncnc2sc3c(c12)CCC(C)C3 (stereo not given)	none (no result: VACV Venus inh, VACV mCherry inh)
O=C(c1ccccc1C(F)(F)F)N1CCOc2c(cc(-c3nc4ccccc4s3)cc2OC2CCOC2)C1 (stereo not given)	VACV Venus inh inconclusive (no result: HCMV inh, MARV entry inh, LASV entry inh)
COc1cccc2sc(Nc3nc4ccc(NC(C)=O)cc4s3)nc12	HCMV inh -83, MARV entry inh 7.3µM, LASV entry inh inconclusive
O=C1Nc2ccc(-c3cccnc3)cc2C1=Cc1cc(Br)c(O)c(Br)c1	LASV entry inh 13µM (no result: VACV Venus inh, HCMV inh, MARV entry inh, VACV mCherry inh, FMDV inh)
Cc1nn(-c2cccc(Cl)c2)c2nc(-c3cccnc3)cc(C(F)(F)F)c12	none
COc1ccc(C2CC(=O)c3cnc(Nc4cc(C)cc(C)c4)nc3C2)cc1 (stereo not given)	LASV entry inh 0.46µM (no result: VACV Venus inh, VACV mCherry inh)
CC(=O)Nc1ccc(S(=O)(=O)NCC2CCC(C(=O)NCc3ccccc3Cl)CC2)cc1 (stereo not given)	none (no result: MARV entry inh)
O=C(C[n+]1cc(Br)cc(Br)c1)c1ccc(I)cc1	none (no result: HCMV inh, MARV entry inh, FMDV inh, LASV entry inh)
CC(=NNC(=S)Nc1cccc(C)c1)c1ccccn1	VACV Venus inh inconclusive, HCMV inh -98.3, MARV entry inh inconclusive, VACV mCherry inh 2µM, LASV entry inh inconclusive
CC[N+](C)(CC)CCC/C(=N/O)C(O)(c1ccccc1)c1ccccc1	HCMV inh -65
COC(=O)c1ccccc1NN=Nc1ccccc1[N+](=O)[O-]	HCMV inh -101 (no result: MARV entry inh, LASV entry inh)
CC1CCCN(C(=O)Cn2ncc3c([nH]c4ccccc43)c2=O)C1 (stereo not given)	none (no result: MARV entry inh)
O=C(NCc1ccco1)c1ccc2c(c1)C(=O)c1ccccc1-2	MARV entry inh inconclusive, LASV entry inh 23µM (no result: VACV Venus inh, VACV mCherry inh)
Cn1cnc([N+](=O)[O-])c1S(=O)(=O)Oc1cccc2ccccc12	MARV entry inh inconclusive, VACV mCherry inh inconclusive, FMDV inh 22µM, LASV entry inh inconclusive
CC(C)(C)NC(=O)N1c2ccccc2Sc2ccccc21	HCMV inh -60 (no result: VACV Venus inh, MARV entry inh, VACV mCherry inh, LASV entry inh)
O=[N+]([O-])c1ccc(O)c(/C=N/Nc2ccc(Cl)nn2)c1	VACV Venus inh inconclusive, HCMV inh -101.5, MARV entry inh 0.126µM, VACV mCherry inh 1.12µM, LASV entry inh inconclusive
O=C(c1ccc(S(=O)(=O)NCC2CCCO2)cc1)N1CCN(c2cccc(Cl)c2)CC1 (stereo not given)	HCMV inh -70, FMDV inh inconclusive (no result: VACV Venus inh, MARV entry inh, VACV mCherry inh, LASV entry inh)
CC(C)c1ccc(NC(=O)C2Cc3c(-c4ccccc4Oc4ccccc4)ccnc3O2)cc1 (stereo not given)	HCMV inh -61 (no result: MARV entry inh, LASV entry inh)
Nc1nccc(-c2c(-c3ccc(F)cc3)nn3cc(C(F)(F)F)ccc23)n1	none (no result: VACV Venus inh, HCMV inh, MARV entry inh, VACV mCherry inh, FMDV inh)
O=C1N(Cc2cccnc2)C[C@@H]2C[C@@H](c3cccc(Oc4ccccc4)c3)N3CCC[C@@]123	HCMV inh -66.7, FMDV inh inconclusive (no result: VACV Venus inh, MARV entry inh, VACV mCherry inh, LASV entry inh)
CCCN(C(=O)Nc1cn(CC(C)C)c(=O)c2ccccc12)c1ccc(F)cc1	none (no result: MARV entry inh)
Cc1ccc(S(=O)(=O)NCCSc2nnnn2-c2cc(C)ccc2C)cc1	VACV Venus inh inconclusive, MARV entry inh inconclusive, LASV entry inh 8.9µM
NC(=O)c1ccc(NC(=O)c2ccc(COc3ccccc3Br)cc2)cc1	none
CC(C)=CCCC(C)=CCON=C1C[C@@H](O)[C@@H](O)[C@@H]2[C@H]3C(=O)N(Cc4ccc5c(c4)OCO5)C(=O)[C@@H]3CC[C@@H]12	none (no result: VACV Venus inh, HCMV inh, VACV mCherry inh, FMDV inh)
CCCN(C(=O)CSCC(=O)Nc1cccc(C)c1)c1c(N)n(Cc2ccccc2)c(=O)[nH]c1=O	none
CCCCc1ccc(NC(=S)NCc2cccnc2)cc1	HCMV inh -77
CC(C)N1C(=S)N=C2C=C(C(F)(F)F)C=CC21 (stereo not given)	none (no result: VACV Venus inh, HCMV inh, VACV mCherry inh, FMDV inh, LASV entry inh)
COCCn1c(=O)[nH]c2cc(C(=O)N3CCN(c4cccc(Cl)c4)CC3)ccc2c1=O	MARV entry inh inconclusive, FMDV inh inconclusive, LASV entry inh inconclusive
Cc1ccc(-n2c(-c3ccccc3)nsc2=NC#N)cc1	VACV Venus inh 4.5µM, VACV mCherry inh 3.5µM (no result: HCMV inh, MARV entry inh, FMDV inh, LASV entry inh)
CC(=O)c1cccc(OCC(=O)c2cc(C)n(-c3cc(C)on3)c2C)c1	FMDV inh 22µM
CCOc1ccc(C(=O)c2cn(CC(=O)Nc3ccc(C)c(Cl)c3)c3ccc(OCC)cc3c2=O)cc1	none
O=C1/C(=C/c2ccc([N+](=O)[O-])cc2)Oc2cc(O)ccc21	HCMV inh -89, MARV entry inh inconclusive, LASV entry inh inconclusive
CCOC(=O)c1ccc(N2C(=O)c3n[nH]c(-c4ccco4)c3C2c2ccc(O)c(OC)c2)cc1 (stereo not given)	MARV entry inh inconclusive, FMDV inh inconclusive
O=C(NCCCN1CCCC1)c1ccc(CSCc2cccc(Cl)c2)o1	MARV entry inh inconclusive (no result: VACV Venus inh, VACV mCherry inh)
COc1ccc(NC(=O)Nc2cccc(OCc3cc(=O)n4cccc(C)c4n3)c2)c(OC)c1	none (no result: MARV entry inh)
CCOC(=O)Cn1c(S(=O)(=O)Cc2cccc(F)c2)nc(-c2ccccc2)c1-c1ccccc1	HCMV inh inconclusive, MARV entry inh 2.6µM, LASV entry inh 7.3µM (no result: VACV Venus inh, VACV mCherry inh)
COc1cc(/C=N/NC(=O)c2ccncc2)cc(OC)c1OC	none
C/C=C1/C[N@@+]2(C)CC[C@]34C(=C(C=O)[C@H]1C[C@H]32)Nc1ccccc14	none (no result: HCMV inh, MARV entry inh, LASV entry inh)
CC1(C(=O)O)CCN1C(=O)c1ccccc1F (stereo not given)	FMDV inh 5µM (no result: MARV entry inh, LASV entry inh)
Cc1nc2ccn(Cc3ccco3)c(=O)c2cc1C(=O)NCc1ccccc1	HCMV inh inconclusive, LASV entry inh inconclusive (no result: MARV entry inh)
CN1CCN(c2ncc3nc(-c4cccs4)c(=O)n(CCc4ccccc4)c3n2)CC1	none (no result: VACV Venus inh, HCMV inh, MARV entry inh, VACV mCherry inh, LASV entry inh)
COc1ccc(Nc2c3c(nc4ccc(NC(=O)/C=C/c5cc(OC)c(OC)c(OC)c5)cc24)CCCC3)cc1OC	HCMV inh -102, MARV entry inh inconclusive, LASV entry inh inconclusive
CC(C)=CCC/C(C)=C/CO/N=C1/C[C@@H](O)[C@@H](O)[C@@H]2[C@@H]3C(=O)N(Cc4ccc5c(c4)OCO5)C(=O)[C@H]3CC[C@@H]12	none (no result: VACV Venus inh, HCMV inh, VACV mCherry inh, FMDV inh, LASV entry inh)
Oc1cccc(Nc2nc(-c3ccccc3Cl)nc3ccccc23)c1	HCMV inh inconclusive, MARV entry inh inconclusive, VACV mCherry inh 10µM, FMDV inh inconclusive
CC(C)C[C@H]1CNC(=S)N1CC1CCCN1C[C@H](CC(C)C)N1C[C@H](Cc2ccc(O)cc2)N(CC2CCCCCC2)C1=S (stereo not given in full)	VACV Venus inh 28µM, HCMV inh -102, VACV mCherry inh inconclusive, FMDV inh inconclusive (no result: MARV entry inh, LASV entry inh)
O=C(Nc1ccc2nc(-c3cccs3)c(-c3cccs3)nc2c1)N1CCCCC1	none (no result: HCMV inh, MARV entry inh, FMDV inh, LASV entry inh)
CCOc1ccc(N2C(=O)c3n[nH]c(-c4cccs4)c3C2c2cccc(F)c2)cc1 (stereo not given)	MARV entry inh inconclusive, FMDV inh inconclusive, LASV entry inh inconclusive
CCOC(=O)c1cccc(N2C(N)=NC(N)=NC2(C)C)c1	HCMV inh inconclusive (no result: VACV mCherry inh)
Cc1nnsc1S(=O)c1ccc(Cl)cc1 (stereo not given)	HCMV inh inconclusive (no result: VACV Venus inh, MARV entry inh, VACV mCherry inh, LASV entry inh)
